In all, about 33,000 sequences were measured (“e-score”: median about -0.038, highest 2% from about 0.33 on). Shown is part of a subset that was picked to be rich in the highest values.
Target: T1, GST-Rok-C97-191 (Bacillus subtilis subsp. subtilis str. …, UniProt O34857 97-191)
T1 sequence: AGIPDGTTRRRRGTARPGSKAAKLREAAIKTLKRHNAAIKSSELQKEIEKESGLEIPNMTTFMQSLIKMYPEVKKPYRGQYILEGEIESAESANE
Assay: protein binding microarray; Rok is a gene silencer of Bacillus subtilis; high values mean tight binding
Settings: protein: recombinant; tags: GST (pTH5325, pDEST15-Magic modified); dsDNA, one strand shown
Procedure, shortened: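 Every oligonucleotide joins a 25-mer constant primer to a 35-mer variable part drawn from a de Bruijn sequence of order 10, so each non-palindromic 8-mer appears at least 32 times and each palindromic 8-mer 16 times. The preference for every 8-mer is reported as a unitless, rank-based enrichment score (E-score). This score spans 0.5 for the most favored 8-mer to −0.5 for the most disfavored.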

Row | Sequence | binding signal [E-score]
1 | GAGGAAAA | -0.0709
2 | ATAATACG | 0.344
3 | AGAGGTTG | -0.0137
4 | GAATGCAA | -0.0262
5 | CACTAACG | -0.157
6 | AAGGCGAT | -0.0931
7 | GATTACCA | 0.14
8 | CGTGGTAG | 0.206
9 | TGCTACCA | 0.099
10 | AACCCACT | 0.0905
11 | ACCATATG | 0.229
12 | AATAGATG | 0.267
13 | ACGGGAAA | 0.132
14 | TATAAATA | 0.381
15 | ATAGTTAA | 0.327
16 | CAGTACTA | 0.264
17 | AAAATAGA | 0.271
18 | CATTATGA | 0.0691
19 | GGCTATAC | -0.00424
20 | ACCGGAAA | -0.1
21 | GAACTAGA | 0.335
22 | ACTTTCAT | 0.0835
23 | TAAACGCA | -0.0161
24 | ATCTACAC | 0.273
25 | CAACAAGA | -0.163

Row | Sequence | binding signal [E-score]
26 | GGACAGAC | -0.0976
27 | AATTAGTA | 0.408
28 | ATAAGAAG | 0.0784
29 | ATATAATG | 0.3
30 | AGCTACCC | 0.025
31 | ATCAGTGC | -0.0896
32 | CATAATGA | 0.175
33 | ATATAGAA | 0.347
34 | TAAATGTA | 0.399
35 | ACCTCGAT | 0.113
36 | AAGTTAAG | -0.104
37 | ATATGGTA | 0.331
38 | ATACAAAT | 0.337
39 | GATAGCTA | 0.367
40 | CACCGATA | 0.152
41 | AAATATTA | 0.355
42 | TAGATATA | 0.359
43 | ATGTAGTG | 0.163
44 | AGTATCTA | 0.351
45 | CCTAGTAC | 0.0475
46 | CTAATCTA | 0.348
47 | AACCAGCA | 0.0878
48 | CTGGTCAA | 0.00605
49 | ATTTTCCG | 0.329
50 | AAGCAAGC | -0.165

Row | Sequence | binding signal [E-score]
51 | AAAACCAA | 0.0758
52 | ATACTTTA | 0.196
53 | CATATCTC | 0.0436
54 | CTATATAG | 0.413
55 | GGAAAAAA | -0.0552
56 | GCGAATAC | 0.0221
57 | AAGGTAGG | -0.00436
58 | GCATAGAC | -0.0624
59 | AATTCTAA | 0.286
60 | CTACTAAG | 0.261
61 | GTCGCCTA | -0.125
62 | GTACGTAA | 0.0489
63 | AACCCCTA | -0.0905
64 | TACCTATA | 0.375
65 | CATTGATA | 0.26
66 | ACATAGAG | -0.0925
67 | TCAAGGAA | -0.0876
68 | TATGCCCA | -0.134
69 | CAGGCGCC | -0.149
70 | TCTCCGAA | 0.161
71 | TGACAAAA | 0.0786
72 | CTAATATC | 0.141
73 | GACAGGGA | -0.0489
74 | AAGGTCTA | -0.133
75 | AATCTGTG | -0.0756

Row | Sequence | binding signal [E-score]
76 | GAGTCTTA | -0.0226
77 | AGGTTAGG | -0.139
78 | AGTAACTA | 0.436
79 | TTCTACAA | 0.362
80 | CTCTATCA | 0.0167
81 | GGATAGAA | 0.195
82 | CTAGTTTA | 0.378
83 | AAAACAAC | 0.116
84 | AGTAGCTA | 0.37
85 | TCATGAAA | 0.0251
86 | CAGTAACA | 0.114
87 | AATCTATC | 0.421
88 | TTTAGAAA | 0.175
89 | GAATGGTC | -0.121
90 | ATAGATAG | 0.267
91 | GAATATTA | 0.2
92 | AATAGTAC | 0.293
93 | ATTAAACG | 0.0877
94 | CCCTACTA | 0.124
95 | AAACTAGT | 0.445
96 | TACTAAAA | 0.421
97 | GCTGGTTA | 0.0982
98 | AACTAATC | 0.129
99 | ATTCTACG | 0.179
100 | GTACTAAC | 0.145

Row | Sequence | binding signal [E-score]
101 | TCCTAAAA | 0.103
102 | AGGAAGGA | -0.123
103 | TAGTTTCA | 0.361
104 | AAACCACC | -0.1
105 | AGAACTAA | 0.259
106 | TACTGCTA | 0.334
107 | CCTATTAG | 0.16
108 | AAACGTTA | 0.0818
109 | CTCTACAA | 0.00826
110 | ATTCGACC | -0.138
111 | CATCTACG | -0.0119
112 | GTAAACAA | -0.0801
113 | AATATTCG | 0.307
114 | AAATAGGT | 0.314
115 | AATGTATC | 0.187
116 | CACTAGAA | 0.304
117 | ATACATAG | 0.371
118 | AGCCAACC | -0.074
119 | ACATGTTA | 0.144
120 | ATTACTAG | 0.392
121 | CGGCCGAG | -0.169
122 | CGTTATCC | -0.0591
123 | CTAGTAAA | 0.289
124 | CAATCTGC | 0.0189
125 | CAATGTAA | -0.0287

Row | Sequence | binding signal [E-score]
126 | AAAGTTAA | -0.0842
127 | AAATACCA | 0.286
128 | ATTAATAA | 0.234
129 | CAACGGAC | -0.085
130 | GTATTCGA | 0.15
131 | AGGTGAAG | -0.109
132 | GTGGCAAA | 0.0701
133 | AGAGGCAA | -0.195
134 | GGTCCGAC | -0.143
135 | ATATCTAG | 0.284
136 | AAGTACAA | 0.349
137 | AGGAGACG | -0.19
138 | ATGATAGG | 0.0735
139 | ACACTACA | 0.294
140 | GCTAGAAA | 0.314
141 | CTCTATTC | -0.103
142 | AAGATATA | 0.347
143 | CCCACTAC | 0.0131
144 | ACCTACTG | 0.238
145 | ATCCGTAA | -0.0485
146 | ATGTTTAC | 0.00161
147 | TAGATACA | 0.329
148 | CAAATATG | 0.161
149 | ACAGATAT | 0.185
150 | ATACTAAC | 0.103

Row | Sequence | binding signal [E-score]
151 | GCATCCGC | -0.147
152 | AACTAGTA | 0.47
153 | AATATATA | 0.462
154 | CTTATGTA | 0.0579
155 | AAGTCTAA | -0.0843
156 | GAATTACA | 0.275
157 | ATATGTTC | 0.238
158 | GCTGTTTA | 0.0646
159 | ATAACTAC | 0.323
160 | GAGTTCAC | 0.0331
161 | AAAGATAC | 0.0421
162 | AATTACTA | 0.43
163 | GCGGGGAA | -0.189
164 | GATCCGAC | -0.0267
165 | ATATTATG | 0.0424
166 | CGGTAAAC | 0.0274
167 | AACTACGT | 0.338
168 | TTAGTAAA | 0.21
169 | CGACCAAC | -0.152
170 | ACTATAGT | 0.411
171 | TACCTAAA | 0.369
172 | TACCGGTA | 0.355
